Results taken from PubChem BioAssay (NCI).
The panel holds about 83,000 compounds, 20% with a hit somewhere; the sample as a whole holds those more often.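 Single-concentration screen, 48 h exposure, 96-well plates. Endpoint: percent growth. Below 10 = active.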 A number with no mark means an inactive call. Active and inactive are the calls of the source.

What was measured:
Experiment in all cases: NCI-60 one-dose screen, 48 h (100 = growth as untreated, 0 = no growth, -100 = all killed)
Settings in all cases: 10 µM unless noted
NCI-H23 lung = test system: NCI-H23 lung
NCI-H226 lung = test system: NCI-H226 lung
NCI-H322M lung = test system: NCI-H322M lung
HOP-62 NSCLC = test system: HOP-62 NSCLC
NCI-H460 lung = test system: NCI-H460 lung
HOP-92 NSCLC = test system: HOP-92 NSCLC
NCI-H522 lung = test system: NCI-H522 lung
A549/ATCC NSCLC = test system: A549/ATCC NSCLC
786-0 renal = test system: 786-0 renal
COLO 205 colon = test system: COLO 205 colon
DU-145 prostate = test system: DU-145 prostate
K-562 leukemia = test system: K-562 leukemia
MALME-3M melanoma = test system: MALME-3M melanoma
MDA-MB-231 breast = test system: MDA-MB-231 breast
RXF 393 renal = test system: RXF 393 renal
SF-268 CNS = test system: SF-268 CNS
SF-295 CNS = test system: SF-295 CNS
SF-539 CNS = test system: SF-539 CNS
UACC-257 melanoma = test system: UACC-257 melanoma

SMILES	growth (NCI-H23 lung)	growth (NCI-H226 lung)	growth (NCI-H322M lung)	growth (HOP-62 NSCLC)	growth (NCI-H460 lung)	growth (HOP-92 NSCLC)	growth (NCI-H522 lung)	growth (A549/ATCC NSCLC)	growth (786-0 renal)	growth (COLO 205 colon)	growth (DU-145 prostate)	growth (K-562 leukemia)	growth (MALME-3M melanoma)	growth (MDA-MB-231 breast)	growth (RXF 393 renal)	growth (SF-268 CNS)	growth (SF-295 CNS)	growth (SF-539 CNS)	growth (UACC-257 melanoma)
Cc1ccc(O)c(C(=O)c2ccccc2Cl)c1	94.3%	100%	109%	98.3%	109%	112%	102%	104%	99.1%	138%	126%	91.4%	106%	109%	104%	104%	94.6%	96%	108%
O=C1CC(c2ccc3c(c2)OCO3)Nc2cc3c(cc21)OCO3 (centres undefined)	44.5%	64.5%	57.5%	29.7%	5.95% (active)	29.2%	-9.02% (active)	10.1%	30.8%	-27.1% (active)	15.3%	10.2%	75.2%	24.7%	-11.2% (active)	44%	7.59% (active)	6.5% (active)	39.6%
COc1ccc(C2=NC(=O)NC2c2ccc(OC)cc2)cc1 (centres undefined)	68.3%	74%	132%	42.3%	72.9%	26%	54%	82.8%	38.6%	58.7%	88.5%	21.2%	75.5%	73.9%	108%	73.3%	79.7%	62.4%	105%
O=C(O)c1ccc(CO)o1	110%	106%	105%	113%	101%	91.5%	86.4%	93.6%	77.8%	115%	113%	109%	113%	112%	104%	109%	102%	99.6%	85.5%
O=C(Nc1ccc(N2CCCCC2)c(Cl)c1)c1ccc(Br)o1	81.3%	82.1%	115%	109%	69.4%	105%	87.2%	82.5%	97.6%	103%	68%	68.1%	-66.9% (active)	69.2%	108%	76%	105%	118%	67.5%
CN(C)c1ccc(-c2cc(-c3ccc(Nc4nc(Nc5ccccc5)nc(Nc5ccc(Cl)cc5)n4)cc3)nc(N)n2)cc1	48%	59%	66.3%	33.1%	41.7%	-3.41% (active)	55.6%	43.4%	10.6%	58.1%	61.4%	10.8%	57%	41.8%	53.8%	50.8%	36.5%	60.8%	55.3%
CO[C@H]1/C=C/O[C@@]2(C)Oc3c(C)c(O)c4c(c3C2=O)C(=O)C(/C=N/N(c2ccccc2)c2ccccc2)=C(NC(=O)/C(C)=C\C=C\[C@H](C)[C@H](O)[C@@H](C)[C@@H](O)[C@@H](C)[C@H](OC(C)=O)[C@@H]1C)C4=O	5.83% (active)	18.4%	22.2%	-76.7% (active)	-50.7% (active)	-48.6% (active)	-24% (active)	3.7% (active)	3.91% (active)	-60.3% (active)	12.9%	7.47% (active)	-43.9% (active)	-40.1% (active)	-61.9% (active)	14.9%	-72.3% (active)	-69.8% (active)	-22.5% (active)
COC1(CC[C@@H](C)COC2OC(CO)C(O)C(O)C2O)O[C@H]2C[C@H]3[C@@H]4CC=C5C[C@@H](OC6OC(CO)C(OC7OC(C)C(O)C(O)C7O)C(O)C6OC6OC(C)C(O)C(O)C6O)CC[C@]5(C)[C@H]4CC[C@]3(C)[C@H]2[C@@H]1C (some centres undefined)	-63% (active)	-57.2% (active)	-85.2% (active)	-83% (active)	-90.2% (active)	-62% (active)	-60.9% (active)	-64.7% (active)	-94.3% (active)	-12.2% (active)	-96.2% (active)	-22.9% (active)	-87.3% (active)	-70% (active)	-78.1% (active)	-90.7% (active)	-81.9% (active)	-99% (active)	-47.4% (active)
COc1ccc(-c2cc(-c3ccc(Nc4nc(Nc5ccccc5)nc(Nc5ccc(Cl)cc5)n4)cc3)nc(N)c2C#N)cc1	-6.72% (active)	-60.9% (active)	42.2%	-31.1% (active)	24.6%	-67.6% (active)	-3.64% (active)	38.2%	-81% (active)	12.5%	33%	4.07% (active)	-76.6% (active)	-27.4% (active)	-12.1% (active)	-26.4% (active)	34.4%	-54.9% (active)	-11.4% (active)
C/C(=N\NC(N)=S)c1nc2ccc(Cl)cc2[nH]1	75.4%	46.3%	70%	43%	15.3%	79.5%	34%	34.4%	31.2%	45%	34.1%	39.5%	113%	63.2%	48.9%	33.2%	44.8%	43%	68.8%
Nc1c(C(=O)c2ccc(Cl)s2)sc2nc3c(cc12)CCCC3	91.5%	96.6%	103%	97.3%	98.6%	82.5%	83.1%	100%	106%	110%	110%	101%	100%	108%	113%	104%	102%	96.8%	105%
COc1cc2c(O)n(CCCn3ccnc3)c3c4cnc5cccc(c(=O)c3c2cc1OC)c54	38.8%	41.8%	77.9%	13.1%	6.78% (active)	28%	18.7%	35.6%	7.01% (active)	33.1%	19.2%	11.6%	67.1%	51.2%	39.5%	36.4%	21.4%	22.1%	45.2%
CCCc1cc(=O)oc2c3c(c4c(c12)OC(C)(C)C=C4)O[C@@H](C)[C@H](C)C3=O	61.1%	89.8%	81%	102%	60.5%	43.7%	71.9%	64.5%	72.8%	74.8%	79.4%	47.6%	90%	71.9%	18.4%	86.4%	69.9%	81%	55.1%
CCC(O)(C(c1ccccc1)c1ccccn1)C(c1ccccc1)c1ccccn1 (centres undefined)	110%	104%	98.6%	106%	110%	109%	102%	104%	105%	105%	103%	101%	94.4%	120%	118%	95.3%	122%	92.1%	112%
Cn1ncc2c(Nc3ccc(Br)cc3)nc(Nc3ccc(Br)cc3)nc21	27.5%	62.1%	73%	23.8%	8.2% (active)	7.66% (active)	44.8%	48.1%	-38.9% (active)	64%	68.3%	11.4%	55.4%	17.7%	64.1%	57.6%	40.2%	64.9%	82.6%
CC1=CC(=O)C(C(C)C)=CC1=Nc1cc(Br)c(O)c(Br)c1	25.7%	84.1%	53.6%	12.7%	5.15% (active)	35.5%	55%	28.2%	9.71% (active)	144%	3.08% (active)	0.315% (active)	96.6%	7.91% (active)	5.99% (active)	27%	17%	-33.6% (active)	95.5%
